# Values joined by “and” are separate entries in the source; they are usually repeats but may differ in a detail not shown here. Equal values may be shown once. Active and inactive are the calls of the source. Cut-off read from the data, not from the text of the source, unless noted: active = inhibition above about 80%; inactive = the rest.
# Columns and labels:
# [1] = target: 6-phosphogluconate dehydrogenase, decarboxylating (Homo sapiens) (UniProt P52209); test: inhibition of human phosphogluconate dehydrogenase – biochemical, recombinant enzyme, NADPH absorbance, primary screen (AID 1159550;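 active = at least 20% inhibition of 6-phosphogluconate dehydrogenase activity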); conditions: recombinant 6PGD, NADPH absorbance 341 nm; at 10 µM; stronger effect = higher value
# Sequence of 6-phosphogluconate dehydrogenase, decarboxylating (Homo sapiens) (P52209 whole entry, looked up): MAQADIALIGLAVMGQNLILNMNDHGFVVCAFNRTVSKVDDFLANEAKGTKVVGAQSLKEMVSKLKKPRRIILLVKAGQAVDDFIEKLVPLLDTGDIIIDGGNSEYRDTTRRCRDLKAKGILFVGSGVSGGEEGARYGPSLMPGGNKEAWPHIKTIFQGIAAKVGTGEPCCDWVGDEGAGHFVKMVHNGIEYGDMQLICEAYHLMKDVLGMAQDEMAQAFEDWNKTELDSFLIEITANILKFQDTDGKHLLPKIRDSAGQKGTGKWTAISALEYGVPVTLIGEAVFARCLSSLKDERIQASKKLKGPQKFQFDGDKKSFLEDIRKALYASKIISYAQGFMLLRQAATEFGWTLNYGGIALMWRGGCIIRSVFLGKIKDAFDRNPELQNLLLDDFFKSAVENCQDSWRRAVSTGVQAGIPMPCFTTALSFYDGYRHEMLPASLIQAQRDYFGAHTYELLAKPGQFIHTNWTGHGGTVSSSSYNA
# [2] = viability loss with induced miR-34 in A549 – imaging, A549 dox-inducible miR-34, nuclei and caspase counts, primary screen (AID 1347080;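 active = compounds whose cell count with miR-34 switched on is under 0.7 times the count with it off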); conditions: A549 miR-34 inducible, Hoechst nuclei count, 48 h
# [3] = galactose survival enhancers in mitochondrial complex I cybrids – cell-based, galactose medium, ATP luminescence, primary screen (AID 1645843;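 active = z-score of at least 1.8 in each of two replicates, scored against plate mean and spread of sample wells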;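 note: positive z means more ATP and so rescue of galactose-driven cybrid death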); conditions: complex I mutant cybrid cells, 72 h, stronger effect = higher value
# [4] = growth inhibition, single agent or in combination, cell-based, chromothripsis tumors, cisplatin or BGB combos (AID 1671449); conditions: LFS_MB_P medulloblastoma cells;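 note: cells exposed for 96 hours; 0% = vehicle DMSO and 100% = killing by high DMSO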
# [5] = growth inhibition, single agent and combos, cell-based, chromothripsis tumors, cisplatin or BGB combos (AID 1671450); conditions: HDN33 neuroblastoma cells, stronger effect = higher value;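 note: cells exposed to compound for four days; 0% = vehicle DMSO and 100% = cell killing by high DMSO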
# [6] = growth inhibition, single agents and combos, ICB984, cell-based, cisplatin or BGB combos, synergistic combos for chromothripsis tumors (AID 1671451; call rule not given here;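 note: cells exposed for 96 hours before readout; 0% = vehicle DMSO and 100% = killing by high DMSO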); conditions: ICB984 medulloblastoma cells, drug combinations, stronger effect = higher value
# [7] = growth inhibition, single agents and combos, LFS_MB_1R, cell-based, cisplatin or BGB combos, synergistic combos for chromothripsis tumors (AID 1671452); conditions: LFS_MB_1R medulloblastoma cells, stronger effect = higher value;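 note: cells exposed for 96 hours before readout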
# [8] = growth inhibition, single agents and combos, HTB85, cell-based, BGB or cisplatin IC20 combos, synergistic combos for chromothripsis tumors (AID 1671453); conditions: HTB85 osteosarcoma cells, drug combinations, stronger effect = higher value;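 note: cells exposed for 96 hours before readout; 0% = vehicle DMSO and 100% = high DMSO killing control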
# [9] = growth inhibition, MDA-MB-436, cell-based, BGB or cisplatin combos, synergistic combos for chromothripsis tumors (AID 1671458; call rule not given here;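 note: cells exposed for 96 hours; 0% = vehicle DMSO and 100% = killing by high DMSO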); conditions: MDA-MB-436 breast carcinoma growth inhibition, drug combinations, stronger effect = higher value
# [10] = BT084 cell growth, single and combined drugs, ICGC_MB145, cisplatin and BGB IC40 combos (AID 1671461); conditions: BT084 medulloblastoma cells, drug combinations, stronger effect = higher value;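 note: cells exposed to drugs for 96 hours; 0% = vehicle DMSO and 100% = high DMSO full killing control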
# [11] = RCMB18 cell growth, single agent and combined, cisplatin and BGB IC40 combos (AID 1671462); conditions: RCMB18 medulloblastoma cells, stronger effect = higher value;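 note: cells exposed to compound for four days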
# [12] = CRL1545 cell growth, single agent and combined, cisplatin and BGB IC20 combos (AID 1671464); conditions: CRL1545 osteosarcoma cells, stronger effect = higher value;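 note: cells exposed to compound for 96 hours before readout; 0% = vehicle DMSO and 100% = high DMSO killing control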
# [13] = compounds altering viability of human ES cells (AID 493140; call rule not given here;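 note: cells exposed to compounds for four days before counting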); conditions: human embryonic stem cell survival screen; stronger effect = higher value
# [14] = P. berghei load reduction in hepatocytes – cell-based, HepG2, luciferase luminescence, HepG2 viability, primary screen (AID 624349; in the data active = parasite load remaining mostly below about 12%, no sharp cut-off; inactive = mostly above about 10%;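 note: 100% = mean of DMSO negative control wells on the same plate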); conditions: P. berghei liver stage in HepG2, luciferase luminescence, concentration not given here; parasite load remaining: stronger effect = lower value; viability: measured here: HepG2 viability without parasites
# [15] = target: Mitogen-activated protein kinase 7 (Homo sapiens) (UniProt Q13164); test: Gal4-ERK5 driven luciferase induction – cell-based, HTS, primary screen (AID 1508626;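 active = luciferase signal above three times the same-plate solvent-only control wells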;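 note: luciferase driven by Gal4-ERK5 fusion binding five Gal4 sites before minimal TATA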); conditions: HeLa Gal4-ERK5 transactivation, 18 h, at 5 µM, stronger effect = higher value
# Sequence of Mitogen-activated protein kinase 7 (Homo sapiens) (Q13164 whole entry, looked up, the tested form may be a part): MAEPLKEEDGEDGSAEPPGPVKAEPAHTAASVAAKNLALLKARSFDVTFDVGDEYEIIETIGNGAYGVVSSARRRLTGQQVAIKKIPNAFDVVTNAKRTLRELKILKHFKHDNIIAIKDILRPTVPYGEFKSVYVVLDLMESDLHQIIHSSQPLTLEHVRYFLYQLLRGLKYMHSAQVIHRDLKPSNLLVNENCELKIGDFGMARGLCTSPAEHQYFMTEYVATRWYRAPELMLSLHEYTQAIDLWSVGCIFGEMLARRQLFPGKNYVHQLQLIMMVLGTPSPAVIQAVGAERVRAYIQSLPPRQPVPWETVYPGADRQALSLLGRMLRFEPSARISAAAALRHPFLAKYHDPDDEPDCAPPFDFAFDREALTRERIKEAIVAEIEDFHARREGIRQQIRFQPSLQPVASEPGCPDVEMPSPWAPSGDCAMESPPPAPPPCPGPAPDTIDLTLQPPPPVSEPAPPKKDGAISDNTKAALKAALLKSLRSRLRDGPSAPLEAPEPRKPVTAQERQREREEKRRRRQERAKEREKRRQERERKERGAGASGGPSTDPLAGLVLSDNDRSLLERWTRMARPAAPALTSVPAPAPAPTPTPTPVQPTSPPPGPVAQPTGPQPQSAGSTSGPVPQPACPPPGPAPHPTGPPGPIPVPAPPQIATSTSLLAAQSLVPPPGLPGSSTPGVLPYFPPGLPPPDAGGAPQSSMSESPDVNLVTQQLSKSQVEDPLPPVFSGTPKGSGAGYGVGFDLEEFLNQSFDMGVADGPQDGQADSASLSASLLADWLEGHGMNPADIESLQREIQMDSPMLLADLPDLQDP
# [16] = target: NAD(+) hydrolase SARM1 (Homo sapiens) (UniProt Q6SZW1); test: blocking NAD cleavage by SARM1 SAM-TIR – cell lysate, NAD-Glo luminescence (AID 1508614;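 active = compound whose remaining NAD level is above about 45 nM, limit read from the data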;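 note: higher remaining NAD means stronger inhibition of SARM1 NADase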); conditions: SAM-TIR HEK293T lysate NADase, at 1 µM, stronger effect = higher value
# Sequence of NAD(+) hydrolase SARM1 (Homo sapiens) (Q6SZW1 whole entry, looked up): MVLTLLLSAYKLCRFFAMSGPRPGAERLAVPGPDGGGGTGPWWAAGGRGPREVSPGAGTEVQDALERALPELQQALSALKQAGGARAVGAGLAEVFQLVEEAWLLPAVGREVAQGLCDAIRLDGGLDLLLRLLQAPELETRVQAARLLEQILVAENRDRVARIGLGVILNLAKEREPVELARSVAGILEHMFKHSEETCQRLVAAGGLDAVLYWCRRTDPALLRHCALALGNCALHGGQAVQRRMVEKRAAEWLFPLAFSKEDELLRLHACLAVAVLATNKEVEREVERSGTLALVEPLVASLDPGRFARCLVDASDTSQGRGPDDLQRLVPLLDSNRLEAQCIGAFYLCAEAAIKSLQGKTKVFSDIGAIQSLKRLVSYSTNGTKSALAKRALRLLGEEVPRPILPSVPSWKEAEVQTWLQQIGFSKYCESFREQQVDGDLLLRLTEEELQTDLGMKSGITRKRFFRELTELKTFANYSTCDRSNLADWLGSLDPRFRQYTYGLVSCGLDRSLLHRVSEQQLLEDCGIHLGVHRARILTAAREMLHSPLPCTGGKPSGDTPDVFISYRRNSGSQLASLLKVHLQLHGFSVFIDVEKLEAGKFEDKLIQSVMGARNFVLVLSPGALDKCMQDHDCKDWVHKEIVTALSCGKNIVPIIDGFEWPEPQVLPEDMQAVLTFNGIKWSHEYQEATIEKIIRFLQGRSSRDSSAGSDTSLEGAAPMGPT
# [17] = stronger effect = lower value, cell number ratio, induced over uninduced
# [18] = measured here: relative caspase fold change +Dox/-Dox
# [19] = measured here: total cells with miR-34 induction, stronger effect = lower value
# [20] = measured here: total cells without miR-34 induction
# [21] = measured here: combination with BGB IC40, at 0.05 µM
# [22] = measured here: with BGB IC20 combination, at 0.5 µM
# [23] = measured here: with cisplatin IC20 combination, at 0.5 µM
# [24] = measured here: combination with cisplatin, at 0.5 µM
smiles,measurement,setting,value
COc1cc(C2c3cc4c(cc3C(OC3OC5COC(C)OC5C(O)C3O)C3COC(=O)C23)OCO4)cc(OC)c1O (centres undefined),inhibition,[1],-3.12% (inactive)
same,fold change,[2]; [17],0.803 (inactive)
same,fold change,[2]; [18],1.95
same,cell count,[2]; [19],3290
same,cell count,[2]; [20],4090
same,z-score,[3],-1.39 (inactive)
same,inhibition,"[4]; at 0.5 µM, stronger effect = higher value",-32.6% (inactive) and -17.8% (inactive)
same,inhibition,"[4]; measured here: combination with BGB IC20, at 0.005 µM",-28.8% and 2.01%
same,inhibition,"[4]; measured here: combination with BGB IC40, at 0.005 µM",-24.3% and 13.4%
same,inhibition,[4]; [21],-29.9% and -0.69%
same,inhibition,"[4]; measured here: combination with cisplatin, at 0.5 µM, stronger effect = higher value",-45.5% and -45.4%
same,inhibition,"[4]; measured here: combination with cisplatin, at 5 µM, stronger effect = higher value",-34.4% and -6.98%
same,inhibition,"[5]; BGB combo, at 5 µM",47.6% and 64.8%
same,inhibition,[5]; at 0.5 µM,15.7% (inactive) and 26.2% (inactive)
same,inhibition,"[5]; cisplatin combo, at 5 µM",44.6% and 49%
same,inhibition,[5]; [22],15.9% and 28.5%
same,inhibition,[5]; [23],-1.85% and 5.29%
same,inhibition,"[5]; single agent, at 5 µM",68.9% and 70.5%
same,inhibition,"[6]; BGB IC20 combo, at 0.005 µM",-20.6% and 5.1%
same,inhibition,"[6]; BGB IC40 combo, at 0.005 µM",-32.2% and -0.661%
same,inhibition,"[6]; BGB IC40 combo, at 0.05 µM",-74.4% and -28.1%
same,inhibition,[6]; at 0.5 µM,-29.8% (inactive) and -8.32% (inactive)
same,inhibition,"[6]; cisplatin combo, at 0.05 µM",-80.7% and -31.6%
same,inhibition,"[6]; cisplatin combo, at 0.5 µM",-45.1% and -7.65%
same,inhibition,"[6]; cisplatin combo, at 5 µM",-73.3% and -20.4%
same,inhibition,"[6]; measured here: 5 uM single agent, at 5 µM",-13% and -19.7%
same,inhibition,[7]; at 0.5 µM,-24.1% (inactive) and -15.7% (inactive)
same,inhibition,[7]; [21],-34.7% and -15.9%
same,inhibition,[7]; [24],-23.9% and -48.9%
same,inhibition,"[7]; measured here: combination with cisplatin, at 5 µM",-59.7% and -24.4%
same,inhibition,[8]; at 0.5 µM,3.37% (inactive) and 12.3% (inactive)
same,inhibition,"[8]; measured here: with BGB IC20, at 0.5 µM",-1.07% and 17.8%
same,inhibition,"[8]; measured here: with BGB IC20, at 5 µM",84.3% and 86%
same,inhibition,"[8]; measured here: with cisplatin IC20, at 0.5 µM",-5.76% and 1.07%
same,inhibition,"[8]; measured here: with cisplatin IC20, at 5 µM",76.7% and 87%
same,inhibition,"[8]; single agent, at 5 µM",84.8% and 89.6%
same,inhibition,[9]; at 0.5 µM,19.1% (inactive) and 27.8% (inactive)
same,inhibition,"[9]; measured here: BGB combination, at 0.5 µM",8.19% and 23.7%
same,inhibition,"[9]; measured here: BGB combination, at 5 µM",34% and 51.6%
same,inhibition,"[9]; measured here: cisplatin combination, at 0.5 µM",17.4% and 18.9%
same,inhibition,"[9]; measured here: cisplatin combination, at 5 µM",53.5% and 66.5%
same,inhibition,[10]; at 0.5 µM,-29.6% (inactive) and -14.9% (inactive)
same,inhibition,"[10]; cisplatin combination, at 0.5 µM",-28.5% and -4.54%
same,inhibition,"[10]; cisplatin combination, at 5 µM",10.8% and 15.8%
same,inhibition,"[10]; measured here: BGB IC40 combination 0.05 uM, at 0.05 µM",35.1% and 9.21%
same,inhibition,"[10]; single agent, at 5 µM",-17.9% and 3.25%
same,inhibition,[11]; at 0.5 µM,-14.2% (inactive) and -26.4% (inactive)
same,inhibition,"[11]; cisplatin combo, at 5 µM",-20.2% and -20.5%
same,inhibition,"[11]; measured here: BGB IC40 combination, at 0.05 µM",-25.5% and -24.7%
same,inhibition,[11]; [24],-16.3% and -39.4%
same,inhibition,"[11]; single agent, at 5 µM",-18.8% and -0.235%
same,inhibition,[12]; at 0.5 µM,27.6% (inactive) and 42.6% (inactive)
same,inhibition,[12]; [22],19.9% and 59.6%
same,inhibition,[12]; [23],30.4% and 32.6%
same,inhibition,"[12]; single agent, at 0.05 µM",-27% and -16.2%
same,inhibition,"[12]; single agent, at 5 µM",72.5% and 78.1%
CC1CCCC(C)N1NC(=O)c1ccc(Cl)c(S(N)(=O)=O)c1 (centres undefined),survival,[13],5.92 (inactive)
same,parasite load remaining,[14],92.4% (inactive) and 77.2% (inactive)
same,viability,[14],76.8% and 96.5%
same,inhibition,[1],6.91% (inactive)
same,fold change,[2]; [17],0.9 (inactive)
same,fold change,[2]; [18],4.97
same,cell count,[2]; [19],7530
same,cell count,[2]; [20],8360
CC12CC[C@H](CC1=O)C2(C)C,parasite load remaining,[14],74.1% (inactive) and 58.3% (inactive)
same,viability,[14],75% and 94.1%
same,inhibition,[1],13.3% (inactive)
same,fold change,[2]; [17],0.849 (inactive)
same,fold change,[2]; [18],0.856
same,cell count,[2]; [19],10900
same,cell count,[2]; [20],12800
C1CCN2C[C@@H]3C[C@H](CN4CCCC[C@@H]34)[C@H]2C1,parasite load remaining,[14],83.5% (inactive)
same,viability,[14],82.9%
same,inhibition,[1],11% (inactive)
same,fold change,[2]; [17],0.85 (inactive)
same,fold change,[2]; [18],3.93
same,cell count,[2]; [19],10700
same,cell count,[2]; [20],12500
same,luciferase signal,[15],68 AU (inactive)
COc1ccc2ccc(=O)oc2c1,inhibition,[1],6.96% (inactive)
same,luciferase signal,[15],44 AU (inactive)
CCc1cn([C@H]2C[C@H](O)[C@@H](CO)O2)c(=O)[nH]c1=O,inhibition,[1],-4.52% (inactive)
same,remaining NAD,[16],10 nM (inactive)
same,luciferase signal,[15],64 AU (inactive)
CC[C@H]1OC(=O)[C@H](C)C(=O)[C@H](C)[C@@H](O[C@@H]2O[C@H](C)C[C@H](N(C)C)[C@H]2O)[C@](C)(OC)C[C@@H](C)C(=O)[C@H](C)[C@H]2N(CCCCn3cnc(-c4cccnc4)c3)C(=O)O[C@]12C,inhibition,[1],-10.3% (inactive)
same,remaining NAD,[16],10 nM (inactive)
same,luciferase signal,[15],48 AU (inactive)
CC(C)C[C@@H]1NC(=O)[C@H](CCCN)NC(=O)[C@H](C(C)C)NC(=O)[C@H](Cc2ccc(O)cc2)N[C@@H](CCC(=O)O)C(=O)N[C@@H](CC(N)=O)C(=O)[C@@H](Cc2ccccc2)NC(=O)[C@H](Cc2ccccc2)NC(=O)[C@@H]2CCCN2C(=O)[C@@H](Cc2ccccc2)NC1=O,inhibition,[1],2.66% (inactive)
same,remaining NAD,[16],10 nM (inactive)

# Source: PubChem BioAssay
